From PubChem BioAssay AID1159580 (chemical genetic matrix, 2015)
In all, about 5,500 compounds went through this assay and about 2,000 (36%) were called active. Not shown: some 18% with an inconclusive outcome. Cut-off read from the data, not from the text of the source: active = normalized growth mostly below about 0.91 (no sharp cut-off); inconclusive = no clear call, values can overlap the other calls; inactive = mostly above about 0.92. This is one part of the list.

Assay: chemical genetic growth profiling, strain panel (AID 1159580);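 note: tested at 20 µM; growth read once vehicle control cultures reached saturation at 30 °C; 1 = growth at the plate median or of vehicle wells; lower values mean less growth of the strain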
Conditions: growth OD

Measured: normalized growth

COc1ccc2c(c1)[C@@]1(C)CCC(=O)C[C@H]1CC2
inactive: S. cerevisiae deletion strains, locus YAL013W, strain DEP1, active compounds read low 0.984 | S. cerevisiae deletion strains, locus YAL021C, strain ccr4, active compounds read low 0.989 | S. cerevisiae deletion strains, locus YAL026C, strain drs2, active compounds read low 0.982 | S. cerevisiae deletion strains, locus YAL030W, strain snc1, active compounds read low 0.959 | S. cerevisiae deletion strains, locus YBL061C, strain skt5, active compounds read low 0.989 | S. cerevisiae deletion strains, locus YBR009C, strain hhf1, active compounds read low 0.98 | S. cerevisiae deletion strains, locus YBR021W, strain FUR4, active compounds read low 0.969 | S. cerevisiae deletion strains, locus YBR023C, strain chs3, active compounds read low 0.98 | S. cerevisiae deletion strains, locus YBR171W, strain sec66, active compounds read low 0.93 | S. cerevisiae deletion strains, locus YBR229C, strain ROT2, active compounds read low 0.994 | S. cerevisiae deletion strains, locus YBR231C, strain swc5, active compounds read low 0.986 | S. cerevisiae deletion strains, locus YBR279W, strain paf1, active compounds read low 0.98 | S. cerevisiae deletion strains, locus YCL011C, strain gbp2, active compounds read low 0.961 | S. cerevisiae deletion strains, locus YCL016C, strain dcc1, active compounds read low 0.976 | S. cerevisiae deletion strains, locus YCL029C, strain bik1, active compounds read low 0.985 | S. cerevisiae deletion strains, locus YCL061C, strain MRC1, active compounds read low 0.949 | S. cerevisiae deletion strains, locus YCL069W, strain vba3, active compounds read low 0.963 | S. cerevisiae deletion strains, locus YCR088W, strain abp1, active compounds read low 0.978 | S. cerevisiae deletion strains, locus YDL005C, strain med2, active compounds read low 0.954 | S. cerevisiae deletion strains, locus YDL035C, strain GPR1, active compounds read low 1.01 | S. cerevisiae deletion strains, locus YDL040C, strain nat1, active compounds read low 0.969 | S. cerevisiae deletion strains, locus YDL074C, strain BRE1, active compounds read low 1.01 | S. cerevisiae deletion strains, locus YDL101C, strain DUN1, active compounds read low 1 | S. cerevisiae deletion strains, locus YDL134C, strain PPH21, active compounds read low 0.995 | S. cerevisiae deletion strains, locus YDL185W, strain tfp1, active compounds read low 0.977 | S. cerevisiae deletion strains, locus YDL192W, strain arf1, active compounds read low 0.98 | S. cerevisiae deletion strains, locus YDR001C, strain nth1, active compounds read low 0.973 | S. cerevisiae deletion strains, locus YDR069C, strain doa4, active compounds read low 0.963 | S. cerevisiae deletion strains, locus YDR101C, strain arx1, active compounds read low 0.985 | S. cerevisiae deletion strains, locus YDR137W, strain rgp1, active compounds read low 0.902 | S. cerevisiae deletion strains, locus YDR159W, strain sac3, active compounds read low 0.937 | S. cerevisiae deletion strains, locus YDR162C, strain NBP2, active compounds read low 1.01 | S. cerevisiae deletion strains, locus YDR195W, strain ref2 1.01 | S. cerevisiae deletion strains, locus YDR297W, strain sur2, active compounds read low 0.98 | S. cerevisiae deletion strains, locus YDR318W, strain mcm21, active compounds read low 0.975 | S. cerevisiae deletion strains, locus YDR334W, strain swr1, active compounds read low 0.94 | S. cerevisiae deletion strains, locus YDR335W, strain msn5, active compounds read low 0.967 | S. cerevisiae deletion strains, locus YDR388W, active compounds read low 0.978 | S. cerevisiae deletion strains, locus YDR392W, strain spt3, active compounds read low 0.938 | S. cerevisiae deletion strains, locus YDR502C, strain sam2, active compounds read low 0.951 | S. cerevisiae deletion strains, locus YEL003W, strain gim4, active compounds read low 0.942 | S. cerevisiae deletion strains, locus YEL037C, strain rad23, active compounds read low 0.97 | S. cerevisiae deletion strains, locus YEL061C, strain CIN8 (second series), active compounds read low 0.97 | S. cerevisiae deletion strains, locus YER015W, strain faa2, active compounds read low 0.973 | S. cerevisiae deletion strains, locus YER016W, strain bim1, active compounds read low 0.965 | S. cerevisiae deletion strains, locus YER110C, active compounds read low 0.958 | S. cerevisiae deletion strains, locus YER111C, strain swi4, active compounds read low 0.942 | S. cerevisiae deletion strains, locus YER155C, strain BEM2 (second series), active compounds read low 0.899 | S. cerevisiae deletion strains, locus YER155C, strain BEM2, active compounds read low 0.989 | S. cerevisiae deletion strains, locus YER167W, strain BCK2, active compounds read low 0.996 | S. cerevisiae deletion strains, locus YFR010W, strain ubp6, active compounds read low 0.992 | S. cerevisiae deletion strains, locus YGL078C, strain dbp3, active compounds read low 0.983 | S. cerevisiae deletion strains, locus YGL086W, strain mad1, active compounds read low 0.964 | S. cerevisiae deletion strains, locus YGL173C, strain kem1, active compounds read low 0.949 | S. cerevisiae deletion strains, locus YGL227W, strain vid30, active compounds read low 0.96 | S. cerevisiae deletion strains, locus YGL240W, strain doc1, active compounds read low 0.923 | S. cerevisiae deletion strains, locus YGL248W, strain PDE1, active compounds read low 0.998 | S. cerevisiae deletion strains, locus YGL253W, strain hxk2, active compounds read low 0.932 | S. cerevisiae deletion strains, locus YGR135W, strain pre9, active compounds read low 0.947 | S. cerevisiae deletion strains, locus YGR252W, strain gcn5, active compounds read low 0.933 | S. cerevisiae deletion strains, locus YHR013C, strain ard1, active compounds read low 0.966 | S. cerevisiae deletion strains, locus YHR027C, strain rpn1, active compounds read low 0.965 | S. cerevisiae deletion strains, locus YHR079C, strain IRE1 (second series), active compounds read low 0.977 | S. cerevisiae deletion strains, locus YHR094C, strain hxt1, active compounds read low 0.968 | S. cerevisiae deletion strains, locus YHR129C, strain ARP1, active compounds read low 0.992 | S. cerevisiae deletion strains, locus YHR142W, strain chs7, active compounds read low 0.954 | S. cerevisiae deletion strains, locus YHR200W, strain rpn10, active compounds read low 0.971 | S. cerevisiae deletion strains, locus YIL066C, strain RNR3, active compounds read low 1.01 | S. cerevisiae deletion strains, locus YIL073C, strain SPO22, active compounds read low 0.964 | S. cerevisiae deletion strains, locus YIL125W, strain kgd1, active compounds read low 0.994 | S. cerevisiae deletion strains, locus YIR030C, strain dcg1, active compounds read low 0.974 | S. cerevisiae deletion strains, locus YJL092W, strain hpr5, active compounds read low 0.948 | S. cerevisiae deletion strains, locus YJL095W, strain BCK1 (second series), active compounds read low 0.959 | S. cerevisiae deletion strains, locus YJL095W, strain BCK1, active compounds read low 0.958 | S. cerevisiae deletion strains, locus YJL115W, strain asf1, active compounds read low 0.936 | S. cerevisiae deletion strains, locus YJL129C, strain trk1, active compounds read low 0.973 | S. cerevisiae deletion strains, locus YJL134W, strain LCB3, active compounds read low 0.995 | S. cerevisiae deletion strains, locus YJL154C, strain vps35, active compounds read low 0.958 | S. cerevisiae deletion strains, locus YJL164C, strain tpk1, active compounds read low 0.972 | S. cerevisiae deletion strains, locus YJL166W, strain qcr8, active compounds read low 0.96 | S. cerevisiae deletion strains, locus YJL168C, strain set2, active compounds read low 0.951 | S. cerevisiae deletion strains, locus YJL187C, strain SWE1 (second series), active compounds read low 0.998 | S. cerevisiae deletion strains, locus YKL009W, strain mrt4, active compounds read low 0.997 | S. cerevisiae deletion strains, locus YKL068W, active compounds read low 0.993 | S. cerevisiae deletion strains, locus YKL085W, strain MDH1 (second series), active compounds read low 0.986 | S. cerevisiae deletion strains, locus YKL085W, strain MDH1, active compounds read low 0.986 | S. cerevisiae deletion strains, locus YKL160W, strain elf1, active compounds read low 0.977 | S. cerevisiae deletion strains, locus YKL190W, strain CNB1, active compounds read low 0.994 | S. cerevisiae deletion strains, locus YKR001C, strain vps1, active compounds read low 0.953 | S. cerevisiae deletion strains, locus YKR026C, strain gcn3, active compounds read low 0.976 | S. cerevisiae deletion strains, locus YKR091W, strain srl3, active compounds read low 0.968 | S. cerevisiae deletion strains, locus YLL001W, strain dnm1, active compounds read low 0.951 | S. cerevisiae deletion strains, locus YLL026W, active compounds read low 0.964 | S. cerevisiae deletion strains, locus YLL041C, strain sdh2, active compounds read low 0.98 | S. cerevisiae deletion strains, locus YLR027C, strain aat2, active compounds read low 0.968 | S. cerevisiae deletion strains, locus YLR039C, strain RIC1, active compounds read low 0.96 | S. cerevisiae deletion strains, locus YLR058C, strain SHM2, active compounds read low 0.995 | S. cerevisiae deletion strains, locus YLR102C, strain apc9, active compounds read low 0.985 | S. cerevisiae deletion strains, locus YLR221C, strain rsa3, active compounds read low 0.969 | S. cerevisiae deletion strains, locus YLR258W, strain gsy2, active compounds read low 0.967 | S. cerevisiae deletion strains, locus YLR262C, strain YPT6 (second series), active compounds read low 0.969 | S. cerevisiae deletion strains, locus YLR262C, strain YPT6, active compounds read low 0.973 | S. cerevisiae deletion strains, locus YLR268W, strain sec22, active compounds read low 0.965 | S. cerevisiae deletion strains, locus YLR320W, strain mms22, active compounds read low 0.966 | S. cerevisiae deletion strains, locus YLR342W, strain FKS1, active compounds read low 0.969 | S. cerevisiae deletion strains, locus YLR357W, strain rsc2, active compounds read low 0.947 | S. cerevisiae deletion strains, locus YLR370C, strain arc18, active compounds read low 0.953 | S. cerevisiae deletion strains, locus YLR371W, strain rom2, active compounds read low 0.98 | S. cerevisiae deletion strains, locus YLR384C, strain iki3, active compounds read low 0.969 | S. cerevisiae deletion strains, locus YLR418C, strain cdc73, active compounds read low 0.956 | S. cerevisiae deletion strains, locus YML016C, strain PPZ1, active compounds read low 0.989 | S. cerevisiae deletion strains, locus YML032C, strain rad52, active compounds read low 0.988 | S. cerevisiae deletion strains, locus YML120C, strain ndi1, active compounds read low 0.953 | S. cerevisiae deletion strains, locus YML124C, strain tub3, active compounds read low 0.976 | S. cerevisiae deletion strains, locus YMR058W, strain fet3, active compounds read low 0.948 | S. cerevisiae deletion strains, locus YMR078C, strain ctf18, active compounds read low 0.965 | S. cerevisiae deletion strains, locus YMR125W, strain sto1, active compounds read low 0.97 | S. cerevisiae deletion strains, locus YMR129W, active compounds read low 0.994 | S. cerevisiae deletion strains, locus YMR205C, strain PFK2, active compounds read low 0.976 | S. cerevisiae deletion strains, locus YMR223W, strain ubp8, active compounds read low 0.98 | S. cerevisiae deletion strains, locus YMR231W, strain pep5, active compounds read low 0.968 | S. cerevisiae deletion strains, locus YMR307W, strain GAS1, active compounds read low 1 | S. cerevisiae deletion strains, locus YNL067W, strain RPL9B, active compounds read low 0.975 | S. cerevisiae deletion strains, locus YNL071W, strain lat1, active compounds read low 0.955 | S. cerevisiae deletion strains, locus YNL153C, strain GIM3, active compounds read low 0.995 | S. cerevisiae deletion strains, locus YNL233W, strain BNI4, active compounds read low 0.959 | S. cerevisiae deletion strains, locus YNL248C, strain rpa49, active compounds read low 1.03 | S. cerevisiae deletion strains, locus YNL250W, strain rad50, active compounds read low 0.968 | S. cerevisiae deletion strains, locus YNL271C, strain bni1, active compounds read low 0.97 | S. cerevisiae deletion strains, locus YNL298W, strain CLA4, active compounds read low 0.976 | S. cerevisiae deletion strains, locus YNL307C, strain MCK1, active compounds read low 0.963 | S. cerevisiae deletion strains, locus YNL322C, strain KRE1 (second series), active compounds read low 0.964 | S. cerevisiae deletion strains, locus YNL322C, strain KRE1, active compounds read low 0.989 | S. cerevisiae deletion strains, locus YNR049C, strain mso1, active compounds read low 0.932 | S. cerevisiae deletion strains, locus YNR052C, strain pop2, active compounds read low 0.971 | S. cerevisiae deletion strains, locus YOL012C, strain htz1 1.7 | S. cerevisiae deletion strains, locus YOL147C, strain pex11, active compounds read low 0.967 | S. cerevisiae deletion strains, locus YOR001W, strain rrp6, active compounds read low 0.97 | S. cerevisiae deletion strains, locus YOR061W, strain CKA2, active compounds read low 1 | S. cerevisiae deletion strains, locus YOR069W, strain VPS5, active compounds read low 0.989 | S. cerevisiae deletion strains, locus YOR070C, strain gyp1, active compounds read low 0.97 | S. cerevisiae deletion strains, locus YOR080W, strain dia2, active compounds read low 0.956 | S. cerevisiae deletion strains, locus YOR083W, strain WHI5, active compounds read low 0.969 | S. cerevisiae deletion strains, locus YOR106W, strain vam3, active compounds read low 1 | S. cerevisiae deletion strains, locus YOR136W, strain idh2, active compounds read low 0.98 | S. cerevisiae deletion strains, locus YOR144C, strain elg1, active compounds read low 0.975 | S. cerevisiae deletion strains, locus YOR184W, strain ser1, active compounds read low 0.92 | S. cerevisiae deletion strains, locus YOR265W, strain rbl2, active compounds read low 0.973 | S. cerevisiae deletion strains, locus YOR270C, strain vph1, active compounds read low 0.997 | S. cerevisiae deletion strains, locus YOR290C, strain snf2, active compounds read low 0.957 | S. cerevisiae deletion strains, locus YOR316C, strain cot1, active compounds read low 0.974 | S. cerevisiae deletion strains, locus YPL051W, strain arl3, active compounds read low 0.985 | S. cerevisiae deletion strains, locus YPL078C, strain atp4, active compounds read low 0.95 | S. cerevisiae deletion strains, locus YPL106C, strain sse1, active compounds read low 0.928 | S. cerevisiae deletion strains, locus YPL240C, strain hsp82, active compounds read low 0.977 | S. cerevisiae deletion strains, locus YPR119W, strain clb2, active compounds read low 0.974 | S. cerevisiae deletion strains, locus YPR141C, strain kar3, active compounds read low 0.976 | S. cerevisiae deletion strains, locus YPR163C, strain tif3, active compounds read low 0.973 | S. cerevisiae deletion strains, locus YPR167C, strain met16, active compounds read low 0.974 | S. cerevisiae deletion strains, strain wtn01, active compounds read low 0.972 | S. cerevisiae strains, strain wild type, active compounds read low 1.01
